Values joined by “and” are separate entries in the source; they are usually repeats but may differ in a detail not shown here. Equal entries are not always repeated.
These molecules were tested on H9c2 (assay: cardiomyocyte survival under oxidative or metabolic stress – cell-based, panel, H9c2 and HL-1, ATP luminescence, set 2, SAR follow-up (AID 651871;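 also: cells exposed to stressor for 2 h before ATP readout; reference of the scale not given here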)). Settings: H9c2/HL-1 cardiomyocytes, 2-deoxyglucose stress, with 2-deoxyglucose; run 13, at 79 µM (top of the series).

Row | Structure (SMILES) | activity (protection/inhibition)
1 | COc1ccc2c(c1OC)C(=O)N1c3ccccc3C(=O)N(Cc3cccc(Cl)c3Cl)C21 (stereo not drawn) | 81.4% and 89.7% and -5.69%
2 | CCOC(=O)c1cccc(NC(=O)CNC(=O)c2cc(-c3cc(OC)c(OC)c(OC)c3)nc3ccccc23)c1 | 92.9%
3 | COc1ccc2nc(-c3cc(OC)c(OC)c(OC)c3)cc(C(=O)NCC(=O)Nc3ccc(C(C)=O)cc3)c2c1 | 86.7%

Source: PubChem BioAssay AID651871 (Sanford-Burnham Center for Chemical Genomics, 2012)
